SMILES strings stand for the structures. The whole screen tested about 39,000 compounds, of which about 3,300 (8.5%) were called active. The full list was thinned out, with actives kept by preference.

This experiment deals with HepG2. The experiment is described as follows: cytotoxicity call (relative viability < 0.9). The following applies: 10 µM.
Consider `CC(=O)C1CCC2C3CC=C4CC(O)CCC4(C)C3CCC12C` (configuration not stated), for which the cytotoxicity call is “inactive”.
Next, `C[C@@H]1CCCCO[C@H](CN(C)Cc2ccc3c(c2)OCO3)[C@H](C)CN([C@H](C)CO)C(=O)c2cc(NS(=O)(=O)c3ccc(F)cc3)ccc2O1`: “inactive”.
Under `C[C@@H]1CN([C@@H](C)CO)C(=O)c2cccc(NC(=O)c3nc4ccccc4s3)c2O[C@H]1CN(C)Cc1ccc(C(=O)Nc2ccccc2N)cc1` stands “inactive”.
Under `C[C@H]1CN([C@@H](C)CO)C(=O)c2cc(NS(=O)(=O)c3ccccc3)ccc2O[C@H]1CN(C)S(=O)(=O)c1cccs1` stands “inactive”; under `N[C@@H](C(=O)O)c1ccc(O)cc1`, “inactive”.
For the molecule `C[C@H](CO)N1C[C@H](C)[C@@H](CN(C)Cc2ccc(Oc3ccccc3)cc2)Oc2ccc(NS(=O)(=O)c3ccc(Cl)cc3)cc2C1=O`, the cytotoxicity call was “inactive”.
Take `C[C@H](CO)N1C[C@H](C)[C@@H](CN(C)C(=O)Cc2ccccc2)OCCCC[C@H](C)Oc2ccc(NC(=O)Nc3ccc(F)cc3)cc2C1=O`: the cytotoxicity call was “inactive”.
As to `C[C@H]1CN([C@@H](C)CO)C(=O)Cc2cc(NC(=O)CCCCCC(=O)Nc3ccccc3N)ccc2O[C@H]1CN(C)Cc1ccccc1`, the cytotoxicity call is “inactive”.
Take `O=C(O)c1cc(=O)c2ccccc2o1`: the cytotoxicity call was “inactive”.
Under `Cc1noc(C)c1NC(=O)Nc1ccc2c(c1)C(=O)N([C@H](C)CO)C[C@H](C)[C@@H](CN(C)C(=O)NC1CCCCC1)OCCCC[C@H](C)O2` stands “inactive”; under `Cc1noc(C)c1NC(=O)Nc1ccc2c(c1)C(=O)N([C@H](C)CO)C[C@H](C)[C@@H](CN(C)Cc1ccc(Cl)c(Cl)c1)OCCCC[C@H](C)O2`, “inactive”.
For the molecule `C[C@@H]1CCCCO[C@H](CN(C)Cc2ccc3c(c2)OCO3)[C@H](C)CN([C@H](C)CO)C(=O)c2cc(NS(=O)(=O)c3ccccc3)ccc2O1`, the cytotoxicity call was “inactive”.
Regarding `CCCNC(=O)c1cc2c(c(-c3cccc(-c4cccc(F)c4)c3)n1)[C@H](CCO)N([S@@](=O)C(C)(C)C)C2`, the cytotoxicity call was “inactive”.
Next, `COc1ccc(CN(C)C[C@H]2OCCCC[C@@H](C)Oc3ccc(NC(=O)Nc4ccc(F)cc4)cc3C(=O)N([C@H](C)CO)C[C@@H]2C)cc1`: “inactive”; `NC[C@H](c1ccco1)N1CCCCCC1`: “inactive”.
For `C[C@@H]1CN([C@H](C)CO)C(=O)c2cc(C#Cc3cccnc3)cnc2O[C@@H]1CN(C)Cc1ccc(F)cc1`, the cytotoxicity call was “inactive”.
`C[C@H](CO)N1C[C@H](C)[C@H](CN(C)Cc2ccc3c(c2)OCO3)Oc2ccc(NC(=O)C3CC3)cc2CC1=O`: the cytotoxicity call is “inactive”.
As to `CO[C@H](CN(C)S(=O)(=O)c1cn(C)cn1)[C@@H](C)CN(C(=O)Nc1ccc(C(F)(F)F)cc1)[C@@H](C)CO`, the cytotoxicity call was “inactive”.
As to `Cc1ccc(S(=O)(=O)N(C)C[C@H]2OCCCC[C@@H](C)Oc3ccc(NC(=O)Nc4ccc(C(F)(F)F)cc4)cc3C(=O)N([C@@H](C)CO)C[C@@H]2C)cc1`, the cytotoxicity call is “active”.
Under `COc1ccc(NC(=O)Nc2ccc3c(c2)C(=O)N([C@@H](C)CO)C[C@H](C)[C@H](CN(C)S(=O)(=O)c2ccc(C)cc2)OCCCC[C@H](C)O3)cc1` stands “active”; under `Cc1ccc(S(=O)(=O)N(C)C[C@@H]2OCCCC[C@H](C)Oc3ccc(NC(=O)Nc4ccccc4)cc3C(=O)N([C@@H](C)CO)C[C@H]2C)cc1`, “inactive”; under `C[C@@H]1CN([C@H](C)CO)C(=O)c2cc(NS(C)(=O)=O)ccc2O[C@@H](C)CCCCO[C@H]1CN(C)C(=O)Nc1ccc(C(F)(F)F)cc1`, “inactive”.
Under `C[C@@H]1CN([C@@H](C)CO)C(=O)c2cc(NC(=O)C3CCCCC3)ccc2O[C@@H](C)CCCCO[C@@H]1CN(C)Cc1ccc(Cl)c(Cl)c1` stands “inactive”; under `CO[C@H]1CN(C)C(=O)c2cc(NS(C)(=O)=O)ccc2OC[C@H](C)N(C(=O)C2CCOCC2)C[C@@H]1C`, “inactive”; under `CCCCCCCCNC(C)C(O)c1ccc(SC(C)C)cc1` (configuration not stated), “active”.
With `C[C@@H]1CCCCO[C@@H](CN(C)Cc2ccc3c(c2)OCO3)[C@H](C)CN([C@H](C)CO)C(=O)c2cc(NC(=O)Nc3ccccc3)ccc2O1`, the cytotoxicity call is “inactive”.
Under `C[C@@H]1CN([C@@H](C)CO)C(=O)c2cc(NS(=O)(=O)c3cn(C)cn3)ccc2O[C@@H](C)CCCCO[C@@H]1CN(C)S(=O)(=O)c1cn(C)cn1` stands “inactive”; under `C[C@@H]1CCCCO[C@H](CN(C)Cc2ccncc2)[C@H](C)CN([C@H](C)CO)C(=O)c2cc(NC(=O)Nc3ccc(C(F)(F)F)cc3)ccc2O1`, “active”; under `C[C@H](CO)N1C[C@H](C)[C@@H](CN(C)Cc2ccc(Cl)c(Cl)c2)Oc2ccc(NC(=O)Nc3ccc(C(F)(F)F)cc3)cc2CC1=O`, “active”.
Next, `C[C@H]1CCCCO[C@H](CN(C)S(=O)(=O)c2ccccc2)[C@@H](C)CN([C@@H](C)CO)C(=O)c2cc(NC(=O)Nc3ccc(C(F)(F)F)cc3)ccc2O1`: “active”.
For `C[C@@H]1CN([C@@H](C)CO)C(=O)c2cccc(NC(=O)c3nc4ccccc4s3)c2O[C@@H]1CN(C)Cc1ccc(C(=O)Nc2ccccc2N)cc1`, the cytotoxicity call was “active”.
As for `C[C@@H]1CN([C@@H](C)CO)C(=O)c2cc(NC(=O)C3CCCCC3)ccc2O[C@@H](C)CCCCO[C@@H]1CN(C)S(=O)(=O)c1ccc(Cl)cc1`, the cytotoxicity call was “inactive”.
For the molecule `CN(C)CCNC(=O)c1ccccn1`, the cytotoxicity call was “inactive”.
Under `COc1ccc(NC(=O)N(C)C[C@H]2Oc3c(NC(=O)c4cnccn4)cccc3C(=O)N([C@H](C)CO)C[C@H]2C)cc1` stands “inactive”.
Next, `C[C@H](C(=O)O)N1CCCCC1`: “inactive”; `C[C@@H]1CN([C@@H](C)CO)C(=O)CCCn2cc(nn2)CO[C@@H]1CN(C)S(=O)(=O)c1cn(C)cn1`: “inactive”; `COc1ccc(S(=O)(=O)Nc2ccc3c(c2)C(=O)N([C@H](C)CO)C[C@@H](C)[C@@H](CN(C)C(=O)CCC(F)(F)F)OCCCC[C@H](C)O3)cc1`: “inactive”.
As for `CCCNC(=O)C[C@H]1CC[C@@H]2[C@@H](COc3ccc(NC(=O)c4ccc5c(c4)OCO5)cc3C(=O)N2C)O1`, the cytotoxicity call was “active”.
Next, `C[C@H]1CN([C@@H](C)CO)C(=O)Cc2cc(NS(=O)(=O)c3ccc(F)cc3)ccc2O[C@H]1CN(C)C(=O)Nc1cccc2ccccc12`: “inactive”; `C[C@@H]1CN([C@@H](C)CO)C(=O)c2cc(NS(=O)(=O)c3ccc(Cl)cc3)ccc2O[C@@H]1CN(C)Cc1ccc(C(F)(F)F)cc1`: “active”; `C[C@H](CO)N1C[C@H](C)[C@@H](CN(C)C(=O)CCC(F)(F)F)OCc2ccccc2-c2c(n(C)c3ccccc23)C1=O`: “inactive”.
As to `CN(Cc1cnc2nc(N)nc(N)c2n1)c1ccc(C(=O)N[C@@H](CCC(=O)O)C(=O)O)cc1`, the cytotoxicity call is “active”.
Under `O=C1COC[C@@H](c2ccccc2)N1` stands “inactive”; under `CC(C)NC(=O)Nc1ccc2c(c1)C(=O)N([C@H](C)CO)C[C@H](C)[C@H](CN(C)S(C)(=O)=O)OCCCC[C@H](C)O2`, “inactive”; under `C[C@@H]1CN([C@H](C)CO)C(=O)c2cc(NC(=O)Nc3ccccc3)ccc2O[C@@H]1CN(C)Cc1ccc(Oc2ccccc2)cc1`, “active”.
As to `COc1cc2c(cc1OC)C1C(=O)c3ccc4c(c3OC1CO2)C=CC(C)(C)O4` (configuration not stated), the cytotoxicity call was “active”.
Next, `Cc1ccc(S(=O)(=O)N[C@@H](Cc2ccccc2)C(=O)NCCCn2cc(CCC(=O)NO)nn2)cc1`: “inactive”.

These data come from the antibiotic and cytotoxicity screens of Wong et al. (2023).
